# Measured values taken from PubChem BioAssay (NCATS).
# “And” between values parts separate entries of the source, which are not always exact repeats. Equal entries are not always repeated. Records with an inconclusive call do not appear. A call without a number means that no potency is given here. Some compounds were tested as several samples or in several runs, with calls that do not always agree. The source made the active and inactive calls. Unless noted, calls follow the shape of the dose curve; as a rule, active = well fitted curve in the direction sought with a large enough effect; inconclusive = small, poorly fitted or top-dose-only effect, or another doubt; inactive = no such curve, though single readings can be large; an effect the other way counts as inactive or inconclusive.
# Key:
# [1] = molecular target: Guanine nucleotide-binding protein G(i) subunit alpha-1 (Homo sapiens) (UniProt P63096); experiment: qHTS Assay for Inhibitors of RGS12 GoLoco Motif Activity (Green Fluorophore) (AID 879);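 also: negative values mean loss of peptide binding seen as reduced polarization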
# Summary of the method: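 Fluorescence polarization assay: 50 nM Gαi1 with 10 nM FITC-labeled RGS12 GoLoco peptide in 10 mM Tris pH 7.5, 150 mM NaCl, 0.1 mM GDP, 0.05% NP40, 10 min at room temperature with compound.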
# [2] = molecular target: Cytochrome P450 3A4 (Homo sapiens) (UniProt P08684); experiment: qHTS Assay for Activators of Cytochrome P450 3A4 (AID 885); also: nearly all actives have a fitted effect of over 65% in size
# Summary of the method: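 20nM CYP3A4 + 25uM Luciferin-PPXE (=KM), 200mM KPO4; cpd 10 min RT; NADPH regen, 60 min RT; stop w/ detection buffer, 20 min; luminescence. Normalized to 57 uM ketoconazole.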
# [3] = molecular target: Cytochrome P450 2D6 (Homo sapiens) (UniProt P10635); experiment: qHTS Assay for Inhibitors and Substrates of Cytochrome P450 2D6 (AID 891); also: nearly all actives have a fitted effect of over 60% in size; also: potency is read from the fitted curve at half-maximal effect
# Summary of the method: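 Human CYP2D6 (5 nM) with 30 uM Luciferin-ME EGE (at Km) in 100 mM KPO4, compound preincubated 10 min, then NADPH regeneration system for 60 min at room temperature. Luciferin read by luminescence; normalized to 1.43 uM quinidine.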
# [4] = qHTS Assay for Identification of Small Molecule Antagonists for NFkB Signaling Pathway (AID 895; active = well fitted inhibition curve with a large enough effect in the signal ratio, with a control signal flat, not every such curve was filed as active; the % refers to the signal ratio; also: potency is read from the fitted curve at half-maximal effect)
# Summary of the method: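 Beta-lactamase reporter read-out (460 and 530 nm emission ratio, 405 nm excitation, 2 hrs substrate loading RT) after 5 hr stimulation with 10 pM TNF alpha in compound-treated NFkB-bla ME-180 cells in low-serum medium.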
# [5] = molecular target: 3',5'-cyclic-AMP phosphodiesterase 4B (Homo sapiens) (UniProt Q07343); experiment: qHTS Assay for Inhibitors of PDE-IV (AID 607; active = well fitted activation curve with a large enough effect in the main read-out, with a control signal flat, not every such curve was filed as active)
# Summary of the method: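 ACTOne HEK293 cells carry a modified cAMP-gated CNG channel and express endogenous PDE4; plated 1000 cells/well, compounds up to 22.9 uM final. Membrane-potential dye fluorescence (ex 535/em 590) was read; parental cells received 10 uM forskolin + 100 uM RO 20-1724.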
# [6] = molecular target: Cytochrome P450 3A4 (Homo sapiens) (UniProt P08684); experiment: qHTS Assay for Inhibitors and Substrates of Cytochrome P450 3A4 (AID 884); also: series mostly up to about 57 µM; nearly all actives have a fitted effect of over 50% in size
# Summary of the method: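 20 nM human CYP3A4 with 25 uM Luciferin-PPXE (at KM) in 200 mM KPO4, preincubated 10 min with compound; NADPH regeneration started a 60 min RT reaction. Luciferin detected by luminescence, normalized to 57 uM ketoconazole as full inhibition.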
# Cytochrome P450 2D6 (Homo sapiens), sequence (P10635 whole entry, looked up): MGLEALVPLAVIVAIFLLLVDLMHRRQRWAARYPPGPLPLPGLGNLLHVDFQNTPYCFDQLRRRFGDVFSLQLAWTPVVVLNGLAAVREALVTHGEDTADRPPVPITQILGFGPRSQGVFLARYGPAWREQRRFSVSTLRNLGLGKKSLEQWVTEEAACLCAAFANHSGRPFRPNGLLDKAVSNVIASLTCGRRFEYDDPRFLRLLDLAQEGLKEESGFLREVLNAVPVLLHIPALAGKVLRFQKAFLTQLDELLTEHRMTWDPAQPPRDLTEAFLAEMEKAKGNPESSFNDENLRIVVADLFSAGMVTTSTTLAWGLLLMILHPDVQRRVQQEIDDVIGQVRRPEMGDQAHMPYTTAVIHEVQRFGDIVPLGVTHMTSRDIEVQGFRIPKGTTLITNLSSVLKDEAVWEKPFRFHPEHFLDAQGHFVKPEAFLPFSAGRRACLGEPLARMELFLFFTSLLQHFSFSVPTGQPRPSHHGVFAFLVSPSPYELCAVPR
# Guanine nucleotide-binding protein G(i) subunit alpha-1 (Homo sapiens), sequence (P63096 whole entry, looked up): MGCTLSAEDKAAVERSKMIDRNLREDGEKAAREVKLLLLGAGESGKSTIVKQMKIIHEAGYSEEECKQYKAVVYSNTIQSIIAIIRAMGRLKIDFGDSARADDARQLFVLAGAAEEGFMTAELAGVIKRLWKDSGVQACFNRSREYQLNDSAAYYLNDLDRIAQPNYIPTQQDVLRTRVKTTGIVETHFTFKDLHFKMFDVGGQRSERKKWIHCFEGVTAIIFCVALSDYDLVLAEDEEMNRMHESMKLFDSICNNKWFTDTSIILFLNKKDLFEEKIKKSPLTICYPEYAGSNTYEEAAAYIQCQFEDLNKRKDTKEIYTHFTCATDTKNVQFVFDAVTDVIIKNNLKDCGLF
# Cytochrome P450 3A4 (Homo sapiens), sequence (P08684 whole entry, looked up): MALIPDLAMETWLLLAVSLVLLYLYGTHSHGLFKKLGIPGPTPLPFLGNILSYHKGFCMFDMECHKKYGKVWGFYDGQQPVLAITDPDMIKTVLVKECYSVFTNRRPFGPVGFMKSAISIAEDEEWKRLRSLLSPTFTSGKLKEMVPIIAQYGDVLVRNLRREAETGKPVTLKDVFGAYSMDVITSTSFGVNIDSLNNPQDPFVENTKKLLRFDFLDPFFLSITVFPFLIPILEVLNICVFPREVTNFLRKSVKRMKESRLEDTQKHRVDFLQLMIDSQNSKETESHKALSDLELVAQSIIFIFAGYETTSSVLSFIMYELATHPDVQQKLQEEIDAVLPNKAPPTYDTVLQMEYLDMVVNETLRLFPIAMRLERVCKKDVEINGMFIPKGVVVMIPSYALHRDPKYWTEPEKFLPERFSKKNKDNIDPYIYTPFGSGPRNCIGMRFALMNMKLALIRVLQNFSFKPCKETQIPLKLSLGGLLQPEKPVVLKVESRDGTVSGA
# 3',5'-cyclic-AMP phosphodiesterase 4B (Homo sapiens), sequence (Q07343 whole entry, looked up): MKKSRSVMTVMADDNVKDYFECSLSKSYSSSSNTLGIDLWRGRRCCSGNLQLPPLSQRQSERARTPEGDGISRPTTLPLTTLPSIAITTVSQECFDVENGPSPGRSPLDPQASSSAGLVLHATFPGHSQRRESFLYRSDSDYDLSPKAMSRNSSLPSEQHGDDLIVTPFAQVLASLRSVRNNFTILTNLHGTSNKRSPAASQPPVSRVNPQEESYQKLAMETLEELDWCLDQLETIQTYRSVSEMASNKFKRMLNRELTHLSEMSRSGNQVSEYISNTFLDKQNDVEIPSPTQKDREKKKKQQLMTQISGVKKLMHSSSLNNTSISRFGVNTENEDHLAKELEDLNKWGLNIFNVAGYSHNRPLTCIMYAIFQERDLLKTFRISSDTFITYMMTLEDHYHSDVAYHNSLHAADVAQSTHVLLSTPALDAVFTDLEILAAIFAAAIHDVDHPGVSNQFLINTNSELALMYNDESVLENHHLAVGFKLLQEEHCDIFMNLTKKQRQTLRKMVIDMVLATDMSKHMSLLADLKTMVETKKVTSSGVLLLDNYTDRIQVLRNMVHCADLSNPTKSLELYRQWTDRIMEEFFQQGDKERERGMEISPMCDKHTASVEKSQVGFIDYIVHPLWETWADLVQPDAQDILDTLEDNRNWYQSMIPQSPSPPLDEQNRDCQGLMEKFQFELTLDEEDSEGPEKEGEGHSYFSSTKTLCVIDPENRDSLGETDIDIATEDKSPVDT
compound,measurement,setting,value
Cc1nc2sccn2c(=O)c1CCN1CCC(=C(c2ccc(F)cc2)c2ccc(F)cc2)CC1,Potency,[1],inactive
same,Potency,[2],inactive
same,Potency,[3],10 µM (active)
same,Potency,[4],5.01 µM (active)
Cc1ccc(=O)n(-c2ccccc2)c1,Potency,[5],inactive
same,Potency,[1],inactive
same,Potency,[3],inactive
same,Potency,[4],inactive
CC1=C(C)C(=O)C(CCCCC#CCCCC#CCO)=C(C)C1=O,Potency,[5],inactive
same,Potency,[1],inactive
same,Potency,[3],31.6 µM (active)
Fc1ccc(C(c2ccc(F)cc2)N2CCN(C/C=C/c3ccccc3)CC2)cc1,outcome,[6],inactive
CCCCNc1c(C(=O)OCC)c(C)nc2c1cnn2CC,Potency,[1],inactive
same,Potency,[2],inactive
same,Potency,[3],inactive and 199 nM (active)
CCc1cccc(N(C)C(N)=Nc2cccc3ccccc23)c1,Potency,[5],inactive
same,Potency,[1],inactive
same,Potency,[3],0.199 µM (active)
same,Potency,[4],inactive
C[C@]12C=CC(=O)C=C1CC[C@H]1[C@@H]3C[C@@H](O)[C@](O)(C(=O)CO)[C@@]3(C)C[C@H](O)[C@@]12F,Potency,[1],inactive
same,Potency,[2],inactive
CCCNC(C)C(=O)Nc1ccccc1C (centres undefined),outcome,[6],inactive
Cc1nc2c([nH]1)c(=O)n(C)c(=O)n2Cc1ccco1,Potency,[5],inactive
same,Potency,[1],inactive
same,Potency,[4],0.0631 µM (active)
Nc1c2c(nc3ccccc13)CCCC2O (centres undefined),outcome,[6],inactive
C[N+](C)(C)CCOC(N)=O,Potency,[1],inactive
same,outcome,[6],inactive
C(=C\c1ccccc1)/CN1CCN(C(c2ccccc2)c2ccccc2)CC1,Potency,[1],inactive
